Source: PubChem BioAssay (several laboratories)
An excerpt weighted towards active compounds, which were near 0.96% of everything screened.
V-ATPase pHluor: regulators of yeast V-ATPase proton pumping, primary screen, pHLuorin cytosolic pH fluorescence. response, % at 10 µM. 0.37% of 350,000 active. S. cerevisiae; in the data active = response mostly above about 7.3%, no sharp cut-off; inactive = mostly below about 5.4%; also: actives read high
MIN6 prolif: inducers of MIN6 beta-cell proliferation, primary screen, ATP luminescence, uHTS | 0.29% of 330,000 active | AID 2380, 2010 | MIN6 cells proliferation, ATPlite luminescence, 48 h; cells starved in 0.2% serum; 100% = growth in 10% serum | proliferation, % at 10 µM;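 active = compounds whose signal lies at least 3.5 SD above the mean of all wells on their plate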;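 also: 0% = DMSO-treated cells in low-serum medium and 100% = 10% serum control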
Rtt109 Vps75: inhibitors of C. albicans Rtt109/Vps75 HAT, primary screen, biochemical, ThioGlo CoA-SH fluorescence, plate reader; AID 540336, 2011; purified Rtt109/Vps75, 4 h; 0.16% of 330,000 active; inhibition, % at 34.9 µM; Histone acetyltransferase RTT109 (Candida albicans (strain SC5314 / ATCC MYA-2876)), …;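 active = inhibition of at least 50% in every replicate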
DAGLB inh: DAGLB lipase inhibitors, primary screen, biochemical, fluorescence, HTS; inhibition, % at 5.17 µM; HEK293T DAGLB membrane lysate, EnzChek fluorogenic substrate; 0.059% of 340,000 active; Diacylglycerol lipase-beta (Homo sapiens), Q8NCG7; in the data active = inhibition above about 34%;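 also: 0% = enzyme with vehicle and 100% = wells lacking enzyme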
Target sequence (Q8NCG7 whole entry, looked up): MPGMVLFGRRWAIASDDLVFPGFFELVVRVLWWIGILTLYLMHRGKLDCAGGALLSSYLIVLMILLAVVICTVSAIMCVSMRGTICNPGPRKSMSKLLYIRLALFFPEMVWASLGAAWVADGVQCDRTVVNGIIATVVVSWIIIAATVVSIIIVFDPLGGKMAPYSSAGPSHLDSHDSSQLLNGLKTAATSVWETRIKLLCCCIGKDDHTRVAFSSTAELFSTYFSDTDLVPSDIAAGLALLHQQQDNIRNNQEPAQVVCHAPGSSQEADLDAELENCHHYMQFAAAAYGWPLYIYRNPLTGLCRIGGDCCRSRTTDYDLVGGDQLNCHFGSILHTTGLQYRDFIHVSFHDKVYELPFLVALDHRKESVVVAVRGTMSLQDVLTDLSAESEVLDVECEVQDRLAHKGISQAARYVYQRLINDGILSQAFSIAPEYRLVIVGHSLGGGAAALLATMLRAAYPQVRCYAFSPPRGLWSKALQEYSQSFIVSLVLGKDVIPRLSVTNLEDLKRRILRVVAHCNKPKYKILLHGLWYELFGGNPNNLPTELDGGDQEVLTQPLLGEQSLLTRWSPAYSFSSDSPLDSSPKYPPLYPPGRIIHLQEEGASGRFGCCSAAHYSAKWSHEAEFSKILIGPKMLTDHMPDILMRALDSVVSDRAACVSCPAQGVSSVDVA
HDAC3 inhib: HDAC3 deacetylase inhibitors, primary screen, biochemical, fluorescence, cell-free homogeneous; Histone deacetylase 3 (Homo sapiens), O15379; recombinant HDAC3, fluorogenic peptide/trypsin coupled; inhibition, % at 8.3 µM; 0.15% of 320,000 active; AID 2718, 2010; in the data active = inhibition above about 26%, passing the limit was not always enough
VATPase regulator: yeast V-ATPase proton pumping modulators, confirmation, S. cerevisiae, pH-sensitive GFP, second cherry-pick. shares compounds with V-ATPase pHluor. S. cerevisiae pHLuorin cytosolic pH, V-ATPase proton transport. response, % at 10 µM. 2% of 980 active. AID 602197, 2012; in the data active = response above about 24%;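 also: plate controls were vehicle wells for no effect and positive control wells for full effect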
The depositor's hits bear a star; . = no result given.

SMILES	V-ATPase pHluor	MIN6 prolif	Rtt109 Vps75	DAGLB inh	HDAC3 inhib	VATPase regulator
CCOC(=O)C1CCN(C(=O)CN(c2cccc(C(F)(F)F)c2)S(C)(=O)=O)CC1	12*	0	1	3	1	1
CCn1nc(NC(=O)c2ccco2)c2cc3ccccc3nc21	-15	2	-19	3	-1	.
CCCOC(=O)c1ccc(-c2ccc(C=O)o2)cc1	8.2*	0	-3	-7	.	5
Cc1snc(S(=O)(=O)/C(C#N)=N/Nc2cccc(C(F)(F)F)c2)c1C#N	25*	-1	0	9	-2	-4
O=C(OC(c1ccccc1)c1nccc2ccccc12)c1ccccc1 (stereo not given)	4	.	8	-6	.	.
Cc1ccc(C(=O)Nc2ccc(Cl)cn2)cc1S(=O)(=O)N1CCOCC1	0	-3	-14	-1	6	.
CCOC(=O)c1c(C)[nH]c(C(=O)COC(=O)c2cnc(C)cn2)c1C	11*	1	24	1	4	2
O=C(c1cccnc1)N1N=C(c2cccs2)CC1c1ccc(F)cc1 (stereo not given)	-2	-1	8	0	4	.
Cc1cc(C)c(NC(=O)CSc2ccc(-c3ccccn3)nn2)c(C)c1	11*	-2	-5	-1	-7	0
COc1ccc(-c2cc3c(=O)n(CC(=O)NCCN4CCCC4)nc(C)n3n2)cc1	3	-1	-5	1	-6	.
Cc1ccc(C(=O)Nc2ncc(C)s2)o1	8.8*	-4	3	-1	0	0
COc1ccc(-c2cn(Cc3ccc(C)cc3)nn2)cc1	-1	-4	-14	-15	3	.
Cc1ccc(N2CC(C(=O)Nc3nnc(SCC(=O)N4CCOCC4)s3)CC2=O)cc1 (stereo not given)	-1	4	5	0	-5	.
CCNC(=O)/C(C#N)=C/c1c(N2CCN(c3ccc(OC)cc3)CC2)nc2c(C)cccn2c1=O	14*	-2	-12	6	-1	1
CCn1cc(S(=O)(=O)CC(=O)Nc2cc(C)ccc2C)c2ccccc21	-3	1	-9	0	4	.
Cc1ccccc1NC(=O)N(CCc1nc2ccccc2[nH]1)Cc1ccccc1	12*	0	6	-1	2	0
COc1ccccc1NC(=O)C(C)OC(=O)CCCOc1ccccc1 (stereo not given)	11*	2	16	-8	-4	-2
C[C@@H]1CN([C@@H](C)CO)S(=O)(=O)c2ccc(Br)cc2O[C@H]1CN(C)C(=O)c1ccccc1	69*	.	.	1	.	1
Cc1cc(=O)oc2cc(OCC(=O)NC3CC(C)(C)NC(C)(C)C3)ccc12	11*	2	12	1	3	0
COc1ccc([C@H]2C[C@@H](O)[C@H](n3cc(-c4ccc(F)cc4)nn3)CN2C(=O)C2CCCCC2)cc1	7.0*	.	.	-1	.	1
CCCCOc1ccc(NS(=O)(=O)c2ccc(-n3cnnn3)cc2)cc1	1	-2	-1	0	-4	.
CC(C)CNC(C(=O)Nc1ccc([N+](=O)[O-])cc1Br)c1ccccc1 (stereo not given)	11*	-5	11	-9	3	2
CCOCCCNC(=O)CCc1nnc2n(CCC(C)C)c(=O)c3ccccc3n12	-3	-1	-7	0	-1	.
CN1C(C(=O)Nc2ccc(F)cc2F)=CC(c2cccs2)=NS1(=O)=O	-6	4	0	1	0	.
NNC(=O)CNc1ccccc1Cl	8.4*	4	-1	-4	9	3
COc1nc(Cl)cn(-c2ccc(Cl)cc2)c1=O	-3	0	1	1	-3	-1
COc1ccc(N(C(=O)Cc2cccs2)C(C(=O)NC2CCCC2)c2ccncc2)cc1 (stereo not given)	1	0	-6	1	2	.
COC(=O)c1ccccc1NC(=O)CN1CCCCC1	12*	1	4	0	1	1
CCN1CCN(C(=O)c2cc(S(=O)(=O)Nc3ccc(S(C)(=O)=O)cc3)ccc2Cl)CC1	10*	2	.	2	2	1
